The record followed here is PubChem BioAssay (EPA / NIEHS).

Active and inactive are the calls of the source. How the source made its calls: active means hit-call score of the fitted dose curve at least 0.9, where 1 is the maximum; inactive means score below 0.9.

The assay is described as follows: APR_HepG2_CellCycleArrest_24hr: Apredica 24-hour HepG2 Assay for Cell Cycle Arrest (AID 2282905).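 Further: cell cycle arrest scored as ratio of 2N to 4N nuclear DNA content.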 Conditions: imaging, actives raise or lower the signal. The procedure:
APR_HepG2_24hr is a cell-based, multiplexed-readout assay that uses HepG2, a human liver cell line, with measurements taken at 24 hours after chemical dosing in a 384-well plate.APR_HepG2_CellCycleArrest_24hr is one of 10 assay component(s) measured or calculated from the APR_HepG2_24hr assay. It is designed to make measurements of cell phenotype, a form of morphology reporter, as detected with fluorescence intensity signals by HCS Fluorescent Imaging technology.Data from the assay component APR_HepG2_CellCycleArrest_24hr was analyzed into 1 assay endpoint. This assay endpoint, APR_HepG2_CellCycleArrest_24hr, was analyzed with bidirectional fitting relative to DMSO as the negative control and baseline of activity. Using a type of morphology reporter, measures of all nuclear dna for gain or loss-of-signal activity can be used to understand the signaling at the pathway-level as they relate to the gene . Furthermore, this assay endpoint can be referred to as a primary readout, because this assay has produced multiple assay endpoints where this one serves a signaling function. To generalize the intended target to other relatable targets, this assay endpoint is annotated to the cell cycle intended target family, where the subfamily is arrest.
Cells were treated with dimethyl sulfoxide (DMSO) as a solvent control at a final concentration of 0.5% v/v or with compounds in DMSO with a resulting final DMSO concentration of 0.5% v/v. Compound treatment was done at concentrations of 0.39, 0.78, 1.56, 3.12, 6.24, 12.5, 25, 50, 100, and 200 uM in duplicate on each plate. Cells were treated with compounds for 1, 24, or 72 hr. Carbonyl […] m-chloro-phenylhydrazone (CCCP) and taxol were used as positive controls for mitochondrial function and cytoskeletal stability, respectively; DMSO served as the negative control for this experiment. Cells were fixed by the direct addition of 50 uL formaldehyde in Hank's Balanced Salt Solution (HBSS) to a final concentration of 3.7%. After incubation in the fixation medium for 30 min at room temperature (293-298 K), cells were rinsed twice with HBSS and treated with cell permeabilization buffer (16 uL of 0.5% Triton X-100) for 10 min at room temperature (293-298 K) before labeling. For mitochondrial membrane potential and mitochondrial measurements, pre-fixed cells were incubated with 50 uL of MitoTracker Red CMXRos (Invitrogen) at a concentration of 250 nM for 30 min before fixation. In the remaining cases, post-fixed cells were labeled by incubation with a multiplexed mixture of primary antibodies in HBSS for 60 min at room temperature (293-298 K) to detect immunoreactivity of c-Jun (1:500), phospho-histone H3 (1:100), phospho-histone H2A.x (1:200), p53 (1:400), alpha-tubulin (1:200) and Hoechst 33342 (2 ug/mL). Cells were labeled for multiplexed imaging on two separate plates: a) Hoechst 33342, MitoTracker Red, phospho-histone H3, and alpha-tubulin, and b) Hoechst 33342, phospho-histone H2A.x, and c-Jun. A final rinse with HBSS (50 uL) was performed before analysis. The primary and secondary antibodies for the proteins were phospho-histone H3 (rabbit anti-phospho-histone H3 and FITC-donkey anti-rabbit IgG), phospho-histone H2A.x (mouse anti-phospho-histone H2A.x and FITC-donkey anti-mouse IgG), c-Jun (rabbit anti-phospho-c-Jun and Cy3-donkey anti-rabbit IgG), p53 (sheep anti-p53 and Cy5-donkey anti-sheep IgG), alpha-tubulin (mouse anti-alpha-tubulin and Cy5-donkey anti-mouse IgG). These antibodies are available as the CellCiphr HepG2 assay kit (Millipore).Digital images of each well were captured using a Cellomics ArrayScan VTI (Thermo Scientific Cellomics) (0.8 NA objective, 0.63x optical coupler, and XF-93 filter set) at 20x magnification. The images were acquired using the autofocus feature of the ArrayScan instrument, which entails the following steps. First, the camera focuses on channel 1 (Hoechst 33342), where nuclei are identified. Second, a Z offset of 1 um is used for capturing mitochondria (MitoTracker Red). […]
Regarding `COS(C)(=O)=O`, the molecule was classed as inactive.

As to `CC[C@H](C)C(=O)O[C@H]1C[C@H](O)C=C2C=C[C@H](C)[C@H](CC[C@@H](O)C[C@@H](O)CC(=O)O)[C@H]21`, the molecule was called inactive.

As a reminder, the AC50 is the concentration giving half of the maximal activity seen. On to `COc1cc2c(c(OC)c1OC)-c1ccc(OC)c(=O)cc1[C@@H](NC(C)=O)CC2`, for which the AC50 is 0.0391 µM (active).

Take `Cc1ncc([C@@H](CCCCCCc2ccc3c(n2)NCCC3)CC(=O)O)cn1`: the call was inactive.

As for `O=C(O)c1cccc(C(=O)O)c1`, the call was inactive.

Regarding `CCCc1ccccc1`, the molecule was called inactive.

With `O=S1(=O)CCCO1`, the outcome was inactive.

Take `CC(C)CCCCCCOC(=O)C1CCCCC1C(=O)OCCCCCCC(C)C` (stereo not given): the molecule was classed as inactive.

As to `CCCCCCCCCCCCCCCCOS(=O)(=O)O`, the outcome was inactive.

As to `OCCNCCO`, the call was inactive.

With `OC[C@H]1O[C@@H]2O[C@H]3[C@H](O)[C@@H](O)[C@@H](O[C@H]4[C@H](O)[C@@H](O)[C@@H](O[C@H]5[C@H](O)[C@@H](O)[C@@H](O[C@H]6[C@H](O)[C@@H](O)[C@@H](O[C@H]7[C@H](O)[C@@H](O)[C@@H](O[C@H]1[C@H](O)[C@H]2O)O[C@@H]7CO)O[C@@H]6CO)O[C@@H]5CO)O[C@@H]4CO)O[C@@H]3CO`, the molecule was classed as inactive.

For the molecule `Cc1nccn1-c1ccc(Sc2cccc(C3(C(N)=O)CCOCC3)c2)cc1`, the result was inactive.

As to `O=C(NO)C1(NS(=O)(=O)c2ccc(Oc3ccc(F)cc3)cc2)CCOCC1`, the molecule was called inactive.

For the molecule `CC(=O)c1ccccc1`, the result was inactive.

Consider `CCCCOC(=O)c1ccccc1`, for which the molecule was classed as inactive.

For the molecule `CCCCCCCCCCCCCCO`, the AC50 is 162 µM (active).

On to `CNC(C)=O`, for which the call was inactive.

Take `OCC(CO)(CO)CO`: the result was inactive.

With `c1ccc2c(c1)-c1cccc3c1c-2cc1ccccc13`, the result was inactive.

Regarding `CCCCCCOC(=O)CC(CC(=O)OCCCCCC)(OC(=O)CCC)C(=O)OCCCCCC`, the result was inactive.

Turning to `CC1(C)C(=O)N(Cl)C(=O)N1Cl`, the molecule was called inactive.

`C[C@@H](Oc1ccc(CNC(=O)c2cccnc2Oc2ccc3c(c2)OCO3)c(F)c1)C(=O)O`: the call was inactive.

With `CCCCCCCC/C=C\CCCCCCCC(=O)OC[C@@H](O)[C@H]1OC[C@H](O)[C@H]1O`, the molecule was called inactive.

In the case of `CCc1ccc(O)c(C(C)(C)C)c1`, the AC50 is 98.1 µM (active).

In the case of `OCc1ccccc1`, the outcome was inactive.

In the case of `CCCCCCCCN(C)C`, the molecule was classed as inactive.

As for `NC(=O)N1c2ccccc2C=Cc2ccccc21`, the call was inactive.

In the case of `NC(=O)NN=Cc1ccc([N+](=O)[O-])o1`, the AC50 is 81.4 µM (active).

As to `CCCC(CCC)C(=O)O`, the molecule was classed as inactive.

In the case of `CCOc1ccc2[nH]cc(C(=O)NCc3ccccc3)c(=O)c2n1`, the molecule was classed as inactive.

For the molecule `CC(C)CC(C)O` (stereo not given), the result was inactive.

Turning to `C=CCc1cc(S(=O)(=O)c2ccc(O)c(CC=C)c2)ccc1O`, the AC50 was 32 µM (active).

On to `O=S(=O)(O)c1ccc(N=Nc2c(O)ccc3cc(S(=O)(=O)O)ccc23)cc1`, for which the call was inactive.

Regarding `CCOC(N)=O`, the result was inactive.

Consider `c1ccc(C(O[C@@H]2CCCN(CCc3ccc4c(c3)OCO4)C2)c2ccccc2)cc1`, for which the AC50 was 83.5 µM (active).

For `NC(N)=O`, the call was inactive.

For `CCCCC(CC)C(=O)OCCOCCOCCOC(=O)C(CC)CCCC` (stereo not given), the molecule was classed as inactive.

Regarding `COCc1nnc(-c2ccc[n+]([O-])c2)n1-c1c(Cl)c(Cl)cc2[nH]c(=O)c(=O)[nH]c12`, the outcome was inactive.

As to `Cn1c(=O)c2[nH]cnc2n(C)c1=O`, the call was inactive.

Take `CCc1cccc(CC)c1N`: the molecule was called inactive.
